Reference: the supplement of paper PMC10933113
A number with no mark means an inactive call.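 How the source made its calls: active = curve rank above 3; inactive = curve rank 0.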

System: KeratinoSens (HaCaT ARE-luciferase) cells
Experiment: Nrf2/ARE luciferase activation call in qHTS KeratinoSens assay (1 = active, 0 = inactive)

SMILES | Nrf2/ARE luciferase activation call
C[NH+](C)CCC(c1ccc(Cl)cc1)c1ccccn1.O=C([O-])/C=C\C(=O)O (stereo not drawn) | not active ARE inducer (skin sensitizer alert)
COC[C@H](c1ccc(C(F)(F)F)cc1)N1CCN(C2(C)CCN(C(=O)c3c(C)ncnc3C)CC2)C[C@H]1C.O=C(O)/C=C\C(=O)O | not active ARE inducer (skin sensitizer alert)
C[n+]1c2cc(N)ccc2cc2ccc(N)cc21.Nc1ccc2cc3ccc(N)cc3nc2c1.[Cl-] | active ARE inducer (skin sensitizer alert)
CN(C)CC[C@@H](c1ccc(Br)cc1)c1ccccn1.O=C(O)/C=C\C(=O)O | not active ARE inducer (skin sensitizer alert)
O=C(CCC1CCN(Cc2ccccc2)CC1)c1ccc2c(c1)NCCCC2.O=C(O)/C=C/C(=O)O | not active ARE inducer (skin sensitizer alert)
CC(C)C[P+](C)(CC(C)C)CC(C)C.Cc1ccc(S(=O)(=O)[O-])cc1 | not active ARE inducer (skin sensitizer alert)
CCCCCC[n+]1ccccc1.O=S(=O)([O-])C(F)(F)F | not active ARE inducer (skin sensitizer alert)
COc1ccc(CN(CCN(C)C)c2ccccn2)cc1.O=C(O)/C=C\C(=O)O | not active ARE inducer (skin sensitizer alert)
